# Test results from PubChem BioAssay (NCI).
# About 83,000 compounds went through this panel and 20% of them were active in at least one assay; those are over-represented in the sample as a whole.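 How to read the values: 0–100, growth inhibition (40 = 60% inhibited); 0, no net growth; -100 to 0, cell death (-40 = 40% of starting cells died; -100 = all dead).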 A number with no mark means an inactive call. Activity calls are given as the source filed them. How the source made its calls: active means growth percent below 10; inactive means the rest.
# Key:
# Assay in all cases: NCI-60 one-dose screen, 48 h (100 = growth as untreated, 0 = no growth, -100 = all killed)
# NCI-H23 lung = conditions: 10 µM unless noted
# NCI-H226 lung = conditions: 10 µM unless noted
# NCI-H322M lung = conditions: 10 µM unless noted
# HOP-62 NSCLC = conditions: 10 µM unless noted
# NCI-H460 lung = conditions: 10 µM unless noted
# HOP-92 NSCLC = conditions: 10 µM unless noted
# NCI-H522 lung = conditions: 10 µM unless noted
# A549/ATCC NSCLC = conditions: 10 µM unless noted
# 786-0 renal = conditions: 10 µM unless noted
# COLO 205 colon = conditions: 10 µM unless noted
# DU-145 prostate = conditions: 10 µM unless noted
# K-562 leukemia = conditions: 10 µM unless noted
# MALME-3M melanoma = conditions: 10 µM unless noted
# MDA-MB-231 breast = conditions: 10 µM unless noted
# RXF 393 renal = conditions: 10 µM unless noted
# SF-268 CNS = conditions: 10 µM unless noted
# SF-295 CNS = conditions: 10 µM unless noted
# SF-539 CNS = conditions: 10 µM unless noted
# UACC-257 melanoma = conditions: 10 µM
# M14 melanoma = conditions: 10 µM unless noted
SMILES,growth (NCI-H23 lung),growth (NCI-H226 lung),growth (NCI-H322M lung),growth (HOP-62 NSCLC),growth (NCI-H460 lung),growth (HOP-92 NSCLC),growth (NCI-H522 lung),growth (A549/ATCC NSCLC),growth (786-0 renal),growth (COLO 205 colon),growth (DU-145 prostate),growth (K-562 leukemia),growth (MALME-3M melanoma),growth (MDA-MB-231 breast),growth (RXF 393 renal),growth (SF-268 CNS),growth (SF-295 CNS),growth (SF-539 CNS),growth (UACC-257 melanoma),growth (M14 melanoma)
CCn1cc(C(=O)O)c(=O)c2cc(F)c(N3CCN(S(=O)(=O)c4ccc(Cl)cc4Cl)CC3)cc21,-3.58% (active),13.1%,-5.57% (active),19.5%,10.9%,-9.06% (active),-75.8% (active),2.05% (active),18.7%,-59.8% (active),11.6%,10.9%,-19.8% (active),25.5%,27.9%,24.6%,-32% (active),8.88% (active),-15.2% (active),15.9%
COc1cc(NCCCN=C(N)NC(N)=NC(C)C)c2ncccc2c1,34.7%,92%,52%,96.2%,91.9%,36.9%,-13.1% (active),78.6%,98.8%,-1.53% (active),106%,44.6%,-24.2% (active),64.9%,94.8%,44.1%,87.5%,21.7%,45.1%,65.3%
O=S(=O)(NCCNc1cc(-c2cn(-c3ccccc3)nc2-c2ccccc2)ccn1)c1ccc(F)cc1,81.6%,77.7%,96.2%,98.8%,91.7%,40.7%,82.9%,77.6%,81.5%,98.8%,88.3%,54.3%,101%,80.1%,75.1%,83.2%,87.6%,103%,–,87%
COC1=CC(c2ccc[nH]2)=N/C1=C\c1[nH]c(C)c(CCCn2cc(CCCCCCCCC[C@@H]3Cc4cc(O)ccc4C4CC[C@]5(C)[C@@H](O)CC[C@H]5C43)nn2)c1C (some centres not stated),49.9%,68.2%,44.6%,60.3%,37.3%,25.8%,24.5%,48.3%,63.9%,35.8%,33.3%,28%,137%,-12.8% (active),28.1%,58.2%,65.2%,59.1%,98.5%,74%
COc1ccc(C2SCC(=O)N2NC(=O)c2ccc(NC(=O)c3ccccn3)cc2)cc1OC (configuration not stated),102%,94.3%,95.2%,88.1%,113%,116%,81.8%,91.7%,97.2%,109%,105%,95.9%,105%,102%,103%,96.5%,101%,98.8%,92.2%,102%
COc1cc(/C=C2\C=C(c3ccc(F)cc3)N(Cc3ccccc3)C2=O)cc(OC)c1OC,62.6%,56.7%,61.4%,108%,66.4%,35%,90.6%,56.4%,66.6%,82.7%,94.8%,56.1%,90.7%,78.7%,64.5%,77.4%,83.6%,87%,79.3%,76.2%
O=C(NCCCN1CCN(CCCNC(=O)C2CCCCC2)CC1)C1CCCCC1,111%,105%,91.9%,94.7%,101%,70.5%,95%,101%,96.5%,104%,110%,92.7%,94%,108%,119%,104%,84.5%,96.7%,97.1%,98.6%
CC(C)(C)c1ccc(S(=O)(=O)Oc2ccc3c4c(c(=O)oc3c2)CCCCC4)cc1,43%,56.7%,85.9%,85.2%,43.2%,3.94% (active),-14.1% (active),59.3%,60.8%,37.4%,77.4%,38.5%,44%,80.2%,48.1%,61.1%,2.71% (active),42.7%,48.9%,39.4%
CC(C)CCN(CCCNc1c2c(nc3ccccc13)CCCC2)CCC(C)C,84.1%,102%,81.7%,102%,91%,42.4%,103%,94.1%,77.6%,61.7%,86.3%,31.4%,84.9%,24.5%,81.9%,89.4%,80.1%,88.2%,94.5%,35.9%
Cc1ccc(Cn2c(-c3cccs3)nc3ccccc32)cc1,96.2%,77.3%,92%,105%,88%,72.5%,85.1%,74.2%,99%,110%,110%,5.16% (active),120%,96.2%,92.5%,104%,72%,102%,89.9%,107%
O=c1c2cccc3c(Nc4ccc(F)cc4)ccc(c32)c2nc3ccccc3n12,83.8%,92.7%,67.8%,87.5%,77.9%,53.2%,82%,96.1%,97.5%,84.5%,95.5%,89.5%,94.1%,70.9%,98%,95.3%,109%,83.8%,86.2%,96.7%
CCC1CCc2nc3sc(C(=O)Nc4cccc(C)c4)c(N)c3cc2C1 (configuration not stated),101%,96%,94.8%,87%,88.1%,55.2%,71.5%,77.3%,94.9%,93%,78.3%,35.8%,47.4%,79.8%,83.9%,77.6%,70.4%,73.1%,56.3%,55.1%
Nc1ccc(S(=O)(=O)c2ccc(Cl)cc2)cc1,97.9%,98%,91.4%,97.8%,96%,93.4%,89.7%,86.6%,99%,109%,104%,109%,85.7%,92.3%,113%,96.8%,98.2%,86%,–,96.1%
COc1ccc(C(=O)/C=C/c2ccc(/C=C/c3cc(OC)c(OC)c(OC)c3)cc2)cc1,43.5%,72.4%,64.8%,71%,59.6%,51.9%,5.55% (active),36.3%,67.7%,68.1%,68.4%,14.4%,66.8%,76.8%,71.3%,66.2%,57.9%,86.3%,72.5%,67%
O=C1c2ccccc2C(=O)c2c(N=Nc3sc(=O)[nH]c3S)cccc21,96.3%,110%,99%,99.3%,95.9%,92.9%,83.1%,98.1%,107%,98.9%,103%,78.5%,93.3%,97.1%,115%,97.3%,97.2%,107%,88.5%,96.2%
O=C(Nc1cccc(Cl)c1)c1cc([N+](=O)[O-])ccc1O,25.8%,68.2%,43.9%,44.2%,54%,8.95% (active),-2.45% (active),66.9%,63.8%,76.7%,73.2%,27.7%,22%,38%,46.2%,65%,58.8%,32.2%,–,54.9%
